{"source": "ChEMBL document CHEMBL4513149", "about": "“CO-ADD screening of MMV (CH) - MMV compounds” (2021)", "note": "In all, about 23,000 compounds went through this assay and about 30 (0.1%) showed an effect of 50% or more. Many of the other results were omitted from the sample, so strong results are more common in it than they were. Measured potencies and affinities stand elsewhere.", "data": [{"system": "Pseudomonas aeruginosa", "conditions": "Concentration 20 uM; ASSAY_TEST Inhibition of Bacterial Growth; detection method Absorption (OD600); MEDIA CAMHB; plate type 384well; NBS; CORNING #3640; time 18 hr", "units": {"Inhibition": "%"}, "values": [{"smiles": "Cl.O=C(Nc1ccc(N2CCNCC2)nc1)c1oc(-c2ccccc2)nc1C(F)(F)F", "Inhibition": -17.92}, {"smiles": "N=C(N)c1ccc(-c2cc(-c3ccccc3)on2)cc1", "Inhibition": 13.36}, {"smiles": "CC(C)=CCC/C(C)=C\\CNCCNC1C2CC3CC(C2)CC1C3", "note": "(centres undefined)", "Inhibition": 27.33}, {"smiles": "O=C(c1ccc(F)cc1)N(CCNc1ccccc1)c1ccccc1", "Inhibition": 12.58}]}]}
